From PubChem BioAssay AID1159580 (chemical genetic matrix, 2015)
Among all 5,500 compounds or so, about 2,000 (36%) were called active. Another 18% or so got no clear call; they are omitted. Cut-off read from the data, not from the text of the source: active = normalized growth mostly below about 0.91 (no sharp cut-off); inconclusive = no clear call, values can overlap the other calls; inactive = mostly above about 0.92. Some of the results follow.

Experiment: chemical genetic growth profiling, strain panel (AID 1159580);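 note: tested at 20 µM; growth read once vehicle control cultures reached saturation at 30 °C; 1 = growth at the plate median or of vehicle wells; lower values mean less growth of the strain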
Conditions: growth OD

Measured: normalized growth

NC(=O)c1ccc[n+]([C@@H]2O[C@H](COP(=O)([O-])OP(=O)(O)OC[C@H]3O[C@@H](n4cnc5c(N)ncnc54)[C@H](OP(=O)(O)O)[C@@H]3O)[C@@H](O)[C@H]2O)c1
inactive: S. cerevisiae deletion strains, locus YAL013W, strain DEP1, active compounds read low 1.02 | S. cerevisiae deletion strains, locus YBR021W, strain FUR4, active compounds read low 1 | S. cerevisiae deletion strains, locus YBR229C, strain ROT2, active compounds read low 1.03 | S. cerevisiae deletion strains, locus YCL029C, strain bik1, active compounds read low 1 | S. cerevisiae deletion strains, locus YDL035C, strain GPR1, active compounds read low 1.06 | S. cerevisiae deletion strains, locus YDL074C, strain BRE1, active compounds read low 1.02 | S. cerevisiae deletion strains, locus YDL101C, strain DUN1, active compounds read low 1.02 | S. cerevisiae deletion strains, locus YDL134C, strain PPH21, active compounds read low 1.02 | S. cerevisiae deletion strains, locus YDL185W, strain tfp1, active compounds read low 0.994 | S. cerevisiae deletion strains, locus YDL192W, strain arf1, active compounds read low 1.01 | S. cerevisiae deletion strains, locus YDR101C, strain arx1, active compounds read low 1.01 | S. cerevisiae deletion strains, locus YDR150W, strain NUM1, active compounds read low 1.02 | S. cerevisiae deletion strains, locus YDR162C, strain NBP2, active compounds read low 1.03 | S. cerevisiae deletion strains, locus YDR318W, strain mcm21, active compounds read low 1.01 | S. cerevisiae deletion strains, locus YDR388W, active compounds read low 0.985 | S. cerevisiae deletion strains, locus YDR502C, strain sam2, active compounds read low 1.03 | S. cerevisiae deletion strains, locus YEL061C, strain CIN8, active compounds read low 1.02 | S. cerevisiae deletion strains, locus YER110C, active compounds read low 1 | S. cerevisiae deletion strains, locus YER155C, strain BEM2, active compounds read low 1 | S. cerevisiae deletion strains, locus YER167W, strain BCK2, active compounds read low 1.04 | S. cerevisiae deletion strains, locus YGL078C, strain dbp3, active compounds read low 0.995 | S. cerevisiae deletion strains, locus YGL086W, strain mad1, active compounds read low 1.04 | S. cerevisiae deletion strains, locus YGL248W, strain PDE1, active compounds read low 1.02 | S. cerevisiae deletion strains, locus YGR078C, strain PAC10, active compounds read low 1.04 | S. cerevisiae deletion strains, locus YGR135W, strain pre9, active compounds read low 1.02 | S. cerevisiae deletion strains, locus YGR229C, strain SMI1, active compounds read low 1.03 | S. cerevisiae deletion strains, locus YGR252W, strain gcn5, active compounds read low 1.03 | S. cerevisiae deletion strains, locus YHR030C, strain SLT2, active compounds read low 1.01 | S. cerevisiae deletion strains, locus YHR079C, strain IRE1 (second series), active compounds read low 1.01 | S. cerevisiae deletion strains, locus YHR094C, strain hxt1, active compounds read low 0.995 | S. cerevisiae deletion strains, locus YHR129C, strain ARP1, active compounds read low 1.02 | S. cerevisiae deletion strains, locus YHR200W, strain rpn10, active compounds read low 1 | S. cerevisiae deletion strains, locus YIL066C, strain RNR3, active compounds read low 1.03 | S. cerevisiae deletion strains, locus YIL073C, strain SPO22, active compounds read low 1.02 | S. cerevisiae deletion strains, locus YIL125W, strain kgd1, active compounds read low 0.981 | S. cerevisiae deletion strains, locus YIR030C, strain dcg1, active compounds read low 0.996 | S. cerevisiae deletion strains, locus YJL095W, strain BCK1, active compounds read low 1.03 | S. cerevisiae deletion strains, locus YJL134W, strain LCB3, active compounds read low 1.01 | S. cerevisiae deletion strains, locus YJL168C, strain set2, active compounds read low 0.996 | S. cerevisiae deletion strains, locus YJL187C, strain SWE1 (second series), active compounds read low 1.03 | S. cerevisiae deletion strains, locus YJR043C, strain POL32, active compounds read low 1.03 | S. cerevisiae deletion strains, locus YJR075W, strain HOC1, active compounds read low 1.05 | S. cerevisiae deletion strains, locus YKL009W, strain mrt4, active compounds read low 1.02 | S. cerevisiae deletion strains, locus YKL068W, active compounds read low 0.999 | S. cerevisiae deletion strains, locus YKL085W, strain MDH1 (second series), active compounds read low 0.99 | S. cerevisiae deletion strains, locus YKL085W, strain MDH1, active compounds read low 0.99 | S. cerevisiae deletion strains, locus YKL190W, strain CNB1, active compounds read low 1.01 | S. cerevisiae deletion strains, locus YKR001C, strain vps1, active compounds read low 0.996 | S. cerevisiae deletion strains, locus YLR039C, strain RIC1, active compounds read low 1.04 | S. cerevisiae deletion strains, locus YLR058C, strain SHM2, active compounds read low 1.02 | S. cerevisiae deletion strains, locus YLR102C, strain apc9, active compounds read low 0.99 | S. cerevisiae deletion strains, locus YLR262C, strain YPT6, active compounds read low 1.08 | S. cerevisiae deletion strains, locus YLR268W, strain sec22, active compounds read low 0.949 | S. cerevisiae deletion strains, locus YLR330W, strain CHS5, active compounds read low 1.01 | S. cerevisiae deletion strains, locus YLR342W, strain FKS1 (second series), active compounds read low 1.04 | S. cerevisiae deletion strains, locus YLR371W, strain rom2, active compounds read low 0.987 | S. cerevisiae deletion strains, locus YLR418C, strain cdc73, active compounds read low 1.04 | S. cerevisiae deletion strains, locus YML016C, strain PPZ1, active compounds read low 1.02 | S. cerevisiae deletion strains, locus YML032C, strain rad52, active compounds read low 0.979 | S. cerevisiae deletion strains, locus YML124C, strain tub3, active compounds read low 0.991 | S. cerevisiae deletion strains, locus YMR078C, strain ctf18, active compounds read low 0.995 | S. cerevisiae deletion strains, locus YMR223W, strain ubp8, active compounds read low 1.04 | S. cerevisiae deletion strains, locus YMR263W, strain SAP30, active compounds read low 1.04 | S. cerevisiae deletion strains, locus YMR307W, strain GAS1, active compounds read low 1.07 | S. cerevisiae deletion strains, locus YNL067W, strain RPL9B, active compounds read low 1.04 | S. cerevisiae deletion strains, locus YNL128W, strain TEP1, active compounds read low 1.05 | S. cerevisiae deletion strains, locus YNL153C, strain GIM3, active compounds read low 1.02 | S. cerevisiae deletion strains, locus YNL233W, strain BNI4, active compounds read low 1.03 | S. cerevisiae deletion strains, locus YNL250W, strain rad50, active compounds read low 0.995 | S. cerevisiae deletion strains, locus YNL271C, strain bni1, active compounds read low 0.993 | S. cerevisiae deletion strains, locus YNL298W, strain CLA4, active compounds read low 0.989 | S. cerevisiae deletion strains, locus YNL307C, strain MCK1, active compounds read low 1.01 | S. cerevisiae deletion strains, locus YNL322C, strain KRE1, active compounds read low 1.01 | S. cerevisiae deletion strains, locus YNR052C, strain pop2, active compounds read low 0.991 | S. cerevisiae deletion strains, locus YOL006C, strain TOP1, active compounds read low 1.03 | S. cerevisiae deletion strains, locus YOL012C, strain htz1 0.919 | S. cerevisiae deletion strains, locus YOL147C, strain pex11, active compounds read low 0.995 | S. cerevisiae deletion strains, locus YOR061W, strain CKA2, active compounds read low 1.02 | S. cerevisiae deletion strains, locus YOR069W, strain VPS5, active compounds read low 1.01 | S. cerevisiae deletion strains, locus YOR136W, strain idh2, active compounds read low 1.01 | S. cerevisiae deletion strains, locus YOR144C, strain elg1, active compounds read low 0.984 | S. cerevisiae deletion strains, locus YOR184W, strain ser1, active compounds read low 1.02 | S. cerevisiae deletion strains, locus YOR316C, strain cot1, active compounds read low 0.997 | S. cerevisiae deletion strains, locus YPL055C, strain LGE1, active compounds read low 1.05 | S. cerevisiae deletion strains, locus YPL241C, strain CIN2, active compounds read low 1.02 | S. cerevisiae deletion strains, locus YPR119W, strain clb2, active compounds read low 0.986 | S. cerevisiae deletion strains, locus YPR141C, strain kar3, active compounds read low 0.978 | S. cerevisiae deletion strains, locus YPR163C, strain tif3, active compounds read low 0.997 | S. cerevisiae deletion strains, locus YPR167C, strain met16, active compounds read low 0.99 | S. cerevisiae deletion strains, strain wtn01, active compounds read low 1 | S. cerevisiae strains, strain wild type, active compounds read low 1.03
